In PubChem BioAssay AID1159506 (National Center for Advancing Translational Sciences (NCATS), 2015):
Whole data set: some 59,000 sequences, median the read-out near -0.00055, cut for the lowest 2% near -2. The full list was thinned out, with the lowest values kept by preference.

assay: Identification of proteins required for the processing of the EWS-FLI1 nascent transcript; conditions: TC32 Ewing sarcoma NR0B1-luc vs CMV-luc (EWS-FLI1 target promoter against control promoter), 48 h; screened at 20 nM (by protocol);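 further: robust z of luciferase light less the median z of siRNAs with the same seed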
Outline: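 Genome-wide siRNA screen (Ambion v4.1, three siRNAs per gene, 20 nM final, RNAiMax) in Ewing sarcoma TC32 cells carrying NR0B1-promoter or CMV-promoter luciferase; OneGlo luciferase read 48 h post-transfection. Data normalized, z-score-MAD transformed and seed-adjusted.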

| Sequence | seed-corrected z-score |
| --- | --- |
| UUUUCGAUUAAACCUUUUC against C17orf58 | -0.0867 |
| UCAAACACCAGGGUGAGGG against CDK18 | -0.15 |
| UGAGUUCCAGGUCUUAUGC against DEFB110 | -0.42 |
| UACAUUGACAGCAUAUCCU against NSDHL | 0.882 |
| UACAGAGAAAGGUAGCGGU against GPR3 | -2.23 |
| UCUGGAUCUAUUAAGCUGC against LRRFIP2 | -2.34 |
| UUCUUUAUUCCUUGAGCUG against OR10A4 | -3.24 |
| AAAGGCUUAAUUUUUACCU against TOMM7 | 1.3 |
| UAGCCGACAAAACAACAUC against HEATR1 | -0.424 |
| AUAUCAACAAGCCCAAUUC against KCNB2 | -0.883 |
| AUGUUUGACAUUGUCCACG against KPNA2 | -2.38 |
| ACAGCUAACAUGGACACUC against SHTN1 | 0.393 |
| UCAUAGUCCACGAGUUUCC against BIN2 | 0.142 |
| UUCUUGUAGUCCUCUAGGC against FZD8 | 0.236 |
| UUUGCGAUGUUCCUCUUCC against GOLIM4 | 0.684 |
| UCCGAUGACACCAAGAGCG against REEP5 | 0.932 |
| UGCGAUUGAAUAUUCUACG against CSRNP3 | -2.35 |
| UUUGACGAAAUGGGAAUCC against OMD | -0.258 |
| UCAAUGAGAGUGCACAUCC against COPA | -3.73 |
| UAUUGUUAAGGACUUUAAC against DNAJB6 | 0.648 |
| UGAACAUAAAUUCCAGCUC against CLEC2L | 0.442 |
| AAAUUUACCUAUGUUCUUC against PBX1 | 2.08 |
| UAGGUGACGAUCUCCAUCA against HCK | -1.81 |

| Sequence | seed-corrected z-score |
| --- | --- |
| UAGUUGUCCUUCAUAAUUC against CCDC67 | -2.53 |
| UUUGAUUUGGUUGUGACCC against ZYX | -0.301 |
| UAUUCGUACUCAAACGUGC against SFPQ | -2.1 |
| UUCGUAUUAAGAACUGCAG against PSMD1 | -2.79 |
| AAGCCUAUGAUGAUCACUG against C3orf52 | -0.911 |
| UCGAUAGUCAUCAAAGAUC against VWC2L | -2.99 |
| UAAUAUAUUGUCCAUUUAC against OSTC | 0.401 |
| UGUAGACAAAGUACUGGGC against CNTN2 | -0.261 |
| UCUGCUUUGCAAAUAGCCG against SRD5A1 | -3.07 |
| ACAGUUAAGACACCACUCC against FXN | 1.1 |
| UUAGCGGACGGAGGAAUUG against IDH3G | 0.0869 |
| AAUGGUGUCAGUUCCUCUG against ETFA | 0.854 |
| UGCUAGACAAUUCCACUUC against SLX4 | -1.39 |
| UUGGGAUAUAUUUAGCGGC against ITGB1BP2 | -2.58 |
| UAGCCGCUGACUUUGAUGC against SLC39A13 | 0.264 |
| UCCUUUAGAACUCUCGAUC against WIPF3 | 0.233 |
| UUUGCAGUCGCAAUAGUCA against PRKCSH | -0.0915 |
| UCUUUGAACAGGAUAAACC against HNRNPAB | 0.756 |
| UGAAUGACAUCCACUACCU against OR6K2 | 1.02 |
| UGUUGUAGUGGGCCAGACG against HIST1H2BG | -2.35 |
| UUAGCAGCUUGUUAAUUUC against ISY1 | -0.616 |
| UUCAGACUUGUUUUCACCC against POU1F1 | -0.00706 |
| UUCUUUAUAGGCAUAGGCU against RPH3A | -2.08 |

| Sequence | seed-corrected z-score |
| --- | --- |
| UUAACAACUUUAGUCCUGC against EFHC1 | 0.0527 |
| AUACUACUUACAACCGGGC against SON | 1.15 |
| UGACCUGUAGCGUUGCAGC against EFCC1 | -0.581 |
| UCUGUUUCUCGCGCACUCG against COX7A1 | 0.0308 |
| UGUUUUUGAAGUUAGAUCU against LOC728999 | 1.08 |
| AAUGAGAAUAAAGUCUACC against OR51A4 | -2.31 |
| UUUUCUCUCGUAUUAAUUG against GSDMB | 0.329 |
| UUAGAGUUGGUGAUGAGCA against GALK1 | 1.7 |
| UAUGUGCUGGUGAUCCUUC against DEAF1 | 0.839 |
| GAUAGUUGUAGGGUGUGGC against NDUFA3P3 | 0.165 |
| UCGUUGCUCAGCAUCAAUC against SBNO1 | -0.827 |
| UAAUGUAACUACUUCCAUC against TM2D1 | -0.144 |
| AUAACUACAGCAUCAGAGG against WDR60 | 0.989 |
| UUGGAUUGGCGCUAUGUUC against ANKRD20A18P | -0.888 |
| UGACGAAAUAGUAGAAGUG against MOB3A | -0.387 |
| AAAGUUGCAGUUGGUCUCC against ZACN | -3.49 |
| UUAUGUACCUUGUUACAUU against CD72 | -0.111 |
| UGAGUACCGUGAUAAAUGC against TAS1R2 | 0.56 |
| AUACAUGUCAGCUGAGUAG against POU2AF1 | -0.413 |
| UUCGUGUAGACUGACCUUC against LRCH1 | -9.4 |
| UGAUAUUUUGGUGCGUUGU against FBXO45 | 0.68 |
| UCACUUACAAAGCUCAGAG against LUZP1 | -1.94 |
| UCAGGAUAAAGAUUGUCGC against KDM4A | 1.62 |

| Sequence | seed-corrected z-score |
| --- | --- |
| UAAGAAAAAGCGGAGUUCG against FZD7 | 0.0443 |
| UGACGUGACAAGCUGAAUG against ALYREF | -0.554 |
| AAGGAAAUUAGGAUAAUAG against FAM217B | 0.732 |
| AUACGAUAAAUAGCAGCUG against OR2D2 | -0.266 |
| UUCAGUUUAAAAUCGUUUC against CENPL | 0.133 |
| UUAGCUGCCUGGAUAAGCG against CTNNA2 | -0.541 |
| UAUAGGCCUUCUACAUUGC against ROM1 | 1.12 |
| AGACUGUAAAAGAUCUGUG against CCDC106 | -0.709 |
| UAUUUCACCAUCUCCGAGC against MAGEF1 | -2.32 |
| UUAAUGAUAAACACGUCUU against LMX1A | -0.388 |
| UAUCUCCACAUACCCGUUC against INHBA | -0.368 |
| UUUGAUAGAGGUGCGGACG against OR6F1 | -0.169 |
| UGAAUGUCAAUGUCGUAUG against PCDHB1 | -0.133 |
| AAGGCUCCAAUGAUAAGUG against NRG4 | -0.154 |
| UCAGCUGCACUUUCAGUAG against GOLGA8J | -1.61 |
| UCUGUUAGCAGCUGGUUUG against SH3D19 | -2.01 |
| UCAGAGUUGGUGACUAUGC against MUC21 | 0.222 |
| UCAUUUUGAAUUGAAGAUG against FAM76A | 0.228 |
| ACUGGAUUAACAUCAUCUG against SDHAF4 | -0.445 |
| AAAUGAACAGGUUUGGAAC against GRPR | 0.695 |
| UUCGAUAGAGAACAAGUCG against FBXL4 | -1.24 |
| UAUAGCGAAGGGACAAACC against LRRTM3 | 0.0787 |
| AUCUCAUAAAAGAUCAUCC against NUTM1 | -0.0209 |

| Sequence | seed-corrected z-score |
| --- | --- |
| AUAGAGCCCAUUAUGCUUU against PSG11 | -1.42 |
| UCUGCUUGGAAAUAUCUCG against GRSF1 | -4.11 |
| UUUGGGAAAGUAGCUAUCA against LINC01124 | -2.24 |
| UCCCAUUGAAAGCAUAUCC against TSHR | -1.47 |
| AAGUGAAUAGAAAACAUCC against SUN5 | 1.29 |
| AUAGGUUCCUCUAUAUGUG against ZNF396 | 1.53 |
| UACGCUUUCUCUACAGUAC against ZNF606 | 0.237 |
| UUAGCUGCGUCAGAUAUCG against RPS6KA2 | -2.67 |
| UAUAUGUCUUGAUUAUCCU against NMS | 0.309 |
| UUUCCGUACAUGAAGCAGC against AGBL5 | -0.0403 |
| UUUAAGGGUAUUACGAGUG against GGPS1 | 0.153 |
| UUAGAUUGCACAAUCCUGU against DMRTC1 | 0.235 |
| UGUCGAAACAGGAGGCGCU against ZNF579 | -1.11 |
| AUCAUUCACAGGGAGGUCC against OAZ2 | 1.3 |
| UGUAGUAGAACUUCCUGGG against HS6ST1 | -1.42 |
| UAAGCGUAUCUGGAAUUAC against UGCG | 0.00222 |
| AAGGUAACCAGCUCGAUGG against RPL7AP27 | -0.369 |
| AAGAGAUCCAGCUUCCUGC against SPEG | -0.187 |
| AAAUUCGUAAGCUCUGUGG against C2orf70 | 1.37 |
| UAGUCAACAAUGUCACAUC against ELOVL7 | -0.576 |
| UUUCGGCACUGCAAAGUCG against ATP10A | 0.235 |
| UUCUCCAUCAAAUUAGCCG against LIN52 | 0.578 |
| UCAAUGCAAAGGAACACUC against ARFGAP3 | -0.0755 |

| Sequence | seed-corrected z-score |
| --- | --- |
| AAACUUCCUAUUAUCGACC against SPRED2 | -0.704 |
| AGUUCACUAAGUCAAUAGC against TMEM44 | -1.14 |
| UUUCCGUCUGUCUUCUUCC against DCAF4 | 0.00663 |
| UCAAUGCUCAGGGAACUGC against C1orf216 | 2.53 |
| UUAUUAUGUAUGCAUCUGG against LINC00632 | -0.334 |
| UUAGUUCCUGGGUAUCUGC against SNAP47 | 1.17 |
| UGUUGUAGAUCCAUAGUUC against KLHDC2 | -4.33 |
| UCAUCAUCUAAUAAAGUCC against MRO | -3.11 |
| UUCUAUGCAAUCCAAAACC against DGKB | 0.554 |
| AUUGGAGCAAGACUUUUAG against BDKRB1 | -0.291 |
| UUACGAAUGGGCAAAAUUG against ZCWPW1 | -0.169 |
| UUUCUUAGAAAUGAGGUGA against OVOL1 | -0.287 |
| UAGCAGAUGAGAGACUAUG against MRPS24 | -0.269 |
| AAAUAGACAAAUAGGAUCC against PSMD12 | -2.98 |
| UCUGUAUCAAUGAUUAAAC against ICE2 | 0.6 |
| UUGCUCACAAUAAAAUAGC against GPR89A | -0.56 |
| UCUUGAACCGGAUCGAUGC against TTLL9 | -0.369 |
| UUGGAGGACAGGUCCAAGU against TSKU | 0.336 |
